Measured values as given in PubChem BioAssay (NCI).
About 83,000 compounds went through this panel and 20% of them were active in at least one assay; those are over-represented in the sample as a whole.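 Each cell line was grown in a 96-well plate and treated with one concentration of compound for 48 hours. Values below 10 were considered active.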 Unmarked numbers belong to inactive results. Activity calls are given as the source filed them.

What was measured:
Assay in all cases: NCI-60 one-dose screen, 48 h (100 = growth as untreated, 0 = no growth, -100 = all killed)
Settings in all cases: 10 µM unless noted
SK-MEL-2 melanoma = test system: SK-MEL-2 melanoma
EKVX NSCLC = test system: EKVX NSCLC
SN12C renal = test system: SN12C renal
UO-31 renal = test system: UO-31 renal
TK-10 renal = test system: TK-10 renal
ACHN renal = test system: ACHN renal
CAKI-1 renal = test system: CAKI-1 renal
A498 renal = test system: A498 renal
CCRF-CEM leukemia = test system: CCRF-CEM leukemia
MOLT-4 leukemia = test system: MOLT-4 leukemia
SR leukemia = test system: SR leukemia
RPMI-8226 leukemia = test system: RPMI-8226 leukemia
OVCAR-8 ovarian = test system: OVCAR-8 ovarian
OVCAR-5 ovarian = test system: OVCAR-5 ovarian
OVCAR-4 ovarian = test system: OVCAR-4 ovarian
IGROV1 ovarian = test system: IGROV1 ovarian
OVCAR-3 ovarian = test system: OVCAR-3 ovarian
HS 578T breast = test system: HS 578T breast
NCI/ADR-RES ovarian = test system: NCI/ADR-RES ovarian
SK-OV-3 ovarian = test system: SK-OV-3 ovarian

Compound	growth (SK-MEL-2 melanoma)	growth (EKVX NSCLC)	growth (SN12C renal)	growth (UO-31 renal)	growth (TK-10 renal)	growth (ACHN renal)	growth (CAKI-1 renal)	growth (A498 renal)	growth (CCRF-CEM leukemia)	growth (MOLT-4 leukemia)	growth (SR leukemia)	growth (RPMI-8226 leukemia)	growth (OVCAR-8 ovarian)	growth (OVCAR-5 ovarian)	growth (OVCAR-4 ovarian)	growth (IGROV1 ovarian)	growth (OVCAR-3 ovarian)	growth (HS 578T breast)	growth (NCI/ADR-RES ovarian)	growth (SK-OV-3 ovarian)
CCCCCCCCNc1ncnc2c1ncn2Cc1nnc2c3ccccc3c(Cl)nn12	16.7%	57.3%	29.7%	23.6%	43.8%	28.5%	16.7%	69.8%	24.2%	12.3%	16.7%	35.4%	30%	102%	42.9%	31.4%	58%	54.3%	35.3%	
CCOC(=O)/C(=C/c1ccc([N+](=O)[O-])cc1)C(=O)c1ccccc1	53.9%	103%	79.3%	-14.3% (active)	20.7%	-7.93% (active)	81.6%	83.5%	6.25% (active)	4.35% (active)	4.07% (active)	-13% (active)	41.5%	41.7%	76%		58.4%	33.2%	25.7%	102%
N#CC1=C(N)Oc2c(ccc3cccnc23)C1c1ccccc1 (stereo not drawn)	43.2%	51.8%	49.5%	43.6%	73%	45.8%	39.9%	9.1% (active)	15.7%	39.2%	35.2%	11.6%	45.2%	56.3%	44.9%	42.4%	-6.82% (active)	35.6%	-11.2% (active)	
COc1ccc(N2C(=O)/C(=C/C(Cl)=C/c3ccc([N+](=O)[O-])cc3)SC2=S)cc1	37.4%	-3.04% (active)	-3.33% (active)	-97.7% (active)	-26.7% (active)	-68% (active)	0.845% (active)	63.2%	0.216% (active)	2.36% (active)	-6.82% (active)	-9.98% (active)	6.6% (active)	10%	10.4%		-57.6% (active)	26.3%	8.97% (active)	40.8%
c1ccc(-c2nc(N3CCNCC3)c3oc(-c4ccccc4)nc3n2)cc1	-34.1% (active)	-68.4% (active)	-82.1% (active)	-99.8% (active)	-71.3% (active)	-100% (active)	-94% (active)	88.2%	-31.1% (active)	-24.9% (active)	-1.84% (active)	-32.6% (active)	-25.1% (active)	-82% (active)	-88.2% (active)		-53.4% (active)	-60.7% (active)	-48.8% (active)	-46% (active)
CCOc1ccc(-c2cc(C3(S(=O)(=O)c4ccc(C)cc4)CC=CC3)on2)cc1	90.3%	68.8%	87%	81.4%	94.1%	86.8%	83.2%	72.1%	76.6%	76.8%	69.1%	62.4%	90.4%	101%	74.3%	88.5%	92%	96.4%	71%	
Clc1ccc2c(NCCCn3cnc4c(N5CCCC5)nc(Cl)nc43)ccnc2c1	89.6%	96.4%	94.3%	77.4%	102%	91.8%	90.8%	94.4%	104%	92.3%	84.2%	115%	103%	101%	100%		101%	104%	93.3%	88.2%
COc1ccc(C(=O)/C=C/c2ccc(C)cc2)cc1S(N)(=O)=O	87.1%	81%	6.38% (active)	37.4%	73.1%	55.8%	73.6%	82.7%	23.7%	15.9%	5.31% (active)	35.8%	29.3%	77%	84.1%	28%	39.2%	84.9%	51.7%	
O=c1n(C2OC(CO)C(O)C2O)ccc2nccn12 (stereo not drawn)	126%	108%	107%	99.8%	122%	104%	102%	95.8%	99.5%	97.9%	88.2%	114%	92%	115%	117%	113%	107%	101%	113%	
CCCCCCCCOC(=O)c1c(C)[nH]c(/C=C2\N=C(c3ccc[nH]3)C=C2OC)c1C	-70.3% (active)	27.8%	11.7%	-52.1% (active)	9.67% (active)	-18.9% (active)	-13.2% (active)	-7.97% (active)	17.7%	4.33% (active)	14.1%	-21% (active)	4.86% (active)	15.2%	4.99% (active)		-38.6% (active)	-27.8% (active)	15.9%	
N#C/C(=C\c1cccc2cnccc12)N1N=NC2C=CC=CC21 (stereo not drawn)	61.3%	40.4%	30.7%	27.2%	55.6%	19.2%	27%	38.5%	10.2%	31.7%	26.3%	18.8%	42.9%	51.8%	25.2%		6.92% (active)	24.2%	42.7%	86.1%
CC1(C)CC[C@]2(CO)CC[C@]3(C)C(=CC[C@@H]4[C@@]5(C)CCNCC(C)(C)[C@@H]5CC[C@]43C)[C@@H]2C1	53.7%	97.5%	80.5%	75.3%	95%	88%	67.3%	84.2%	73.8%	49.3%	-24.3% (active)	-26.1% (active)	87.4%	81.8%	81%	95%	89.5%	96.7%	91.9%	
CCCN1C2CCC1/C(=C\c1ccc(OC)cc1)C(=O)/C2=C/c1ccc(OC)cc1	72.5%	77.6%	75%	56.3%	85.9%	81.6%	74.4%	80%	67.4%	55%	45.4%	40.7%	72.6%	93.5%	73.5%		81.8%	92%	77%	79.4%
CCCCCCCC/C=C\CCCCCCCCOc1ccc(CC(=O)NCC[N+]2(C)CCCC2)cc1	103%	86.1%	42.5%	93.3%	38.5%	84.1%	50.9%	86.4%	29.5%	68.4%	50.3%	58.2%	50.4%	25%	62.1%	-11.8% (active)	84.3%	84.2%	111%	
CC1(C)CCC[C@]23C(=O)O[C@](O)(C(=O)C4=C[C@@](C)(/C=C/CCCc5ccc6ccc7cccc8ccc5c6c78)CC[C@@]42O)[C@@H]13	-61.8% (active)	-84.9% (active)	-94.4% (active)	-97.1% (active)	-88.7% (active)	-100% (active)	-98.5% (active)	-87.9% (active)	0.0961% (active)	9.46% (active)	9% (active)	-21.4% (active)	-34.2% (active)	-75.7% (active)	-92.3% (active)		-82% (active)	-7.13% (active)	-18.7% (active)	
